In ChEMBL document CHEMBL4513216, “Probing the Open Global Health Chemical Diversity Library for Multistage-Active Starting Points for Next-Generation Antimalarials” (ACS Infect Dis, 2020):
About 8,600 (12%) of roughly 69,000 compounds showed an effect of 50% or more. Only a selection was taken, and strong results are over-represented in it overall.

Tested on: Plasmodium berghei
Experiment: Screen against P. berghei liver stage (PbLuc), transformed with Luciferase, at 10uM
Type: functional, HepG2
Conditions: tested at 10 uM

In order of rising INHIBITION:
1. CN(c1ccc(-c2nc(C3CC3)no2)cn1)C1CCOCC1  -99.6%
2. CCc1[nH]nc(NC(=O)c2ccc(Cl)cn2)c1C  -61.3%
3. CC(C)c1noc(-c2ccc(N(C)C3CCOCC3)nc2)n1  -61.1%
4. Cc1cccc(CN2CCn3cc(Cn4cccn4)nc3C2)n1  -46.9%
5. Cn1cnnc1C1CCCN(C(=O)COc2ccccc2Cl)C1 (configuration not stated)  -37.7%
6. COC1C[C@@H]2CN(C(=O)Cc3ccc(C)s3)C[C@@H]2C1 (some centres not stated)  -34.45%
7. Nc1nc(Sc2cccs2)cc(N2CC[C@H](CO)[C@H](O)C2)n1  -28%
8. CCC[C@H]1CN(S(C)(=O)=O)C[C@@H]1NC(=O)Cc1ccc(OC)cc1  -26.9%
9. CC[C@@H](Cn1ncc2ccccc2c1=O)NC(=O)c1cnc(C)cn1  -20.6%
10. CCNC(=O)CN1CCc2c(Br)ccc(F)c2C1  -18.3%
11. CC1=NN(c2ccc(C(=O)OCCNC(=O)c3ccncc3)cc2)CC1  -17.8%
12. Cc1ccc(-c2cnc3n2CCN(C)C32CCN(CC3CC3)CC2)cc1  -12.1%
13. Cc1nc(C)n(CC2CCCN2c2ncnc3sc(C)c(C)c23)n1 (configuration not stated)  -11.6%
14. Clc1ccc(CN2CCOC[C@H](Oc3cccnc3)C2)cc1  -11.1%
15. CC(NC(=O)N1CCCN(C)CC1)c1ccc2c(c1)OCCO2 (configuration not stated)  -9.39%
16. CCOCCC(=O)N(CCC#N)c1ccc(C)c(C)c1  -2.27%
17. CCN1CCCC(c2cc(Nc3cnccn3)nc(C)n2)C1 (configuration not stated)  -2.11%
18. c1ccc2ncc(CC3CCNCC3)cc2c1  -0.232%
19. CO[C@H]1CNC[C@@H]1NC(=O)CCc1nc(-c2ccccc2)no1  0.426%
20. CC(C(=O)Nc1ccc(Cl)cn1)N1CCc2nn(C)c(=O)cc2C1 (configuration not stated)  6.23%
21. O=C1COC2(CCN(CC3CCC3)CC2)CN1c1cncnc1  8.67%
22. CC(C)Nc1cc(N2CCN(Cc3ccccc3)C(CCO)C2)ncn1 (configuration not stated)  9.06%
23. O=C(NCCc1cccs1)N1CCCC2(CCC(=O)N(C3CC3)C2)C1 (configuration not stated)  9.87%
24. Cc1nc(C2CN(Cc3ccc(F)cc3Br)CCO2)no1 (configuration not stated)  11.8%
25. CNc1nc(N2CCN(C3CCCCC3)C(CCO)C2)nc2c1CCC2 (configuration not stated)  12%
26. CCc1ncc(CN2CCc3nc4sc(C)cc4c(=O)n3CC2)cn1  13%
27. c1cncc(CN2CCOC(c3ncn4c(C5CC5)cccc34)C2)c1 (configuration not stated)  14.2%
28. c1cc(C2CC2)n2cnc(C3CN(Cc4nccs4)CCO3)c2c1 (configuration not stated)  15.7%
29. COCCCN1CCC(N(Cc2noc(C)n2)C(C)=O)C1 (configuration not stated)  16.9%
30. O=C(NCCCOCc1ccco1)c1cccnc1N1CCOCC1  18.2%
31. O=C(OCc1cc(=O)n2cc(Br)ccc2n1)c1ccc2c(c1)OCO2  19.8%
32. Cc1cc2c(=O)n3c(nc2s1)CCN(Cc1c[nH]cn1)CC3  23.2%
33. COc1cc(N2CCN(Cc3ccsc3)C(CCO)C2)nc(N)n1 (configuration not stated)  23.3%
34. CNc1nc(N2CCN(C)C(CCO)C2)nc2c1CCC2 (configuration not stated)  23.5%
35. CC(=O)N1CC(=O)N(c2cnn(C)c2)CC12CCN(Cc1ccsc1)C2 (configuration not stated)  23.5%
36. COCCN1CC2(CCCN(C(=O)CCCc3cccs3)C2)CCC1=O (configuration not stated)  25.1%
37. Cc1ccnc(C2CN(c3ncccn3)C2)n1  25.15%
38. Cc1nc[nH]c1CN1CCc2nc3scc(C)c3c(=O)n2CC1  26.8%
39. O=C(c1cnc(Nc2ccccc2)nc1)N1CCS(=O)(=O)CC1  27.4%
40. Cc1cc(N2CCC(NC(C)Cc3ccsc3)CC2)nc(C)n1 (configuration not stated)  27.9%
41. O=C(c1cnc(Nc2ccccc2)nc1)N1CCC2(CCNCC2)CC1  30.4%
42. CNc1nc(N2C[C@H](NC(=O)CCOC)[C@@H](C3CC3)C2)nc2c1CCC2  33.4%
43. O=C(c1ccc(-n2cnnc2)cc1Cl)N1CCCC2(CCNC2)C1 (configuration not stated)  35.1%
44. Fc1ccc(CN2CCOC[C@H](Oc3cccnc3)C2)cc1  38.1%
45. Cn1nccc1C(=O)N1CCOC(Cc2cccnc2)C1 (configuration not stated)  39.2%
46. O=C(c1ccnc(-n2cnnc2)c1)N1CCCC2(CCOC2)C1 (configuration not stated)  39.4%
47. COCCNC(=O)CCNC(=O)c1ccc(N2CCC(C)=N2)cc1  40.2%
48. Cc1cccc(CN2C[C@@H]3CN(C(=O)c4cnccn4)C[C@@H]3C2=O)n1  43.2%
49. Cc1cc2c(=O)n3c(nc2s1)CCN(Cc1cnc(C(C)C)nc1)CC3  43.7%
50. Cc1cc(N2CCC(NS(C)(=O)=O)CC2)nc(C(C)C)n1  49%
51. CN1[C@@H]2CC[C@H]1CN(c1cc(Sc3cccs3)nc(N)n1)CC2  49.2%
52. O=C(CCN1CCOCC1)Nc1cccc(CNCc2cccs2)c1  49.2%
53. CC(C)Oc1cc(N2CCN(Cc3ccsc3)C(CCO)C2)nc(N)n1 (configuration not stated)  49.4%
54. COCCOCCNC(=O)c1ccc(N2CCC(C)=N2)cc1  50.1%
55. CN1CCN(c2cc(Sc3cccs3)nc(N)n2)CC1CCO (configuration not stated)  50.2%
56. Cc1cc(N2CCN(Cc3ccsc3)C(CCO)C2)nc(N)n1 (configuration not stated)  50.5%
57. c1cc(C2CC2)n2cnc(C3CN(Cc4ccncc4)CCO3)c2c1 (configuration not stated)  51.2%
58. CNc1nc(N2CCN(Cc3ccsc3)C(CCO)C2)nc2c1CCC2 (configuration not stated)  53.8%
59. Cc1cc2c(=O)n3c(nc2s1)CCN(Cc1[nH]cnc1C)CC3  54.4%
60. COCCN1CC2(CCCN(C(=O)NCCc3cccs3)C2)CCC1=O (configuration not stated)  56.5%
61. O=C(c1ccnc(-n2cnnc2)c1)N1CCCC2(CCNC2)C1 (configuration not stated)  56.5%
62. O=C(c1cnc(Nc2ccccc2)nc1)N1CCCC2(CCNC2)C1 (configuration not stated)  58.1%
63. Cc1cc2c(=O)n3c(nc2s1)CCN(Cc1ccncc1)CC3  58.6%
64. FC(F)(F)c1cccc(CN2CCOC[C@H](Oc3cccnc3)C2)c1  63.8%
65. Cc1cc(N2CCC(NC(C)Cc3ccsc3)CC2)nc(N)n1 (configuration not stated)  64.9%
66. CNc1nc(N2CCN(CC=C(C)C)C(CCO)C2)nc2c1CCC2 (configuration not stated)  68.6%
67. Cc1ccccc1-c1noc(-c2ccc(N(C)C3CCOCC3)nc2)n1  83.2%
